Measurements published in PubChem BioAssay (Tox21).
Activity calls are given as the source filed them. A call without a number means that no potency is given here. The call rests on the fitted dose curve; in most records, active means well fitted activation curve with a large enough effect in the repeat runs; inconclusive means weak or mixed curves; inactive means flat fitted curve, though single readings scatter.

assay: A CellTox Green Cytotoxicity Assay to monitor cytotoxicity in HepG2 cells - 0 hour (AID 1224882); conditions: CellTox Green fluorescence; series mostly up to 76.8 µM; further: nearly all actives have a fitted effect of over 35% in size
Outline: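 Measurements at 0, 8, 16, 24, 32 and 40 h of treatment captured CellTox Green fluorescence in HepG2 cells that had been co-plated with reagent and preincubated 5 h at 37 C/5% CO2.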

Row | SMILES | Potency
1 | N#CCCCCC#N | inactive
2 | COP(=S)(OC)Oc1ccc(S(=O)(=O)N(C)C)cc1 | inactive
3 | N#Cc1c(Cl)c(Cl)c(Cl)c(C#N)c1Cl | inactive
4 | C[C@]12CC[C@H]3[C@@H](CCC4=CC(=O)CC[C@@H]43)[C@@H]1CC[C@@H]2O | inactive
5 | COc1ccc(CO)cc1 | inactive
6 | CCC(=O)Nc1ccc(Cl)c(Cl)c1 | inactive
7 | NN=C(N)N | inactive
8 | OC(c1ccc(Cl)cc1)(c1cncnc1)c1ccccc1Cl (stereo not drawn) | inactive
9 | Cl | inactive
10 | CC(C)(c1ccccc1)c1ccc(O)c(C(C)(C)c2ccccc2)c1 | inactive
11 | CC(C)(c1ccccc1)c1ccc(O)cc1 | inactive
12 | COP(=O)(NC(C)=O)SC (stereo not drawn) | inactive
13 | COC(=O)Nc1nc2ccccc2[nH]1 | inactive
14 | CC(O)CN(CC(C)O)CC(C)O (stereo not drawn) | inactive
15 | CCCCSP(=O)(SCCCC)SCCCC | inactive
16 | O=P(OCCCl)(OCCCl)OCCCl | inactive
17 | CCOS(=O)(=O)OCC | inactive
18 | CC(C)(O)C#N | inactive
19 | CS(=O)(=O)NC(=O)c1cc(Oc2ccc(C(F)(F)F)cc2Cl)ccc1[N+](=O)[O-] | inactive
20 | Nc1ccc([N+](=O)[O-])cc1N | inactive
21 | Oc1ccc(Cl)cc1Cc1ccccc1 | inactive
22 | CCC1(c2ccc(N)cc2)CCC(=O)NC1=O (stereo not drawn) | inactive
23 | NC(=O)CN1CCCC1=O | inactive
24 | COc1ccc(C=O)cc1OC | inactive
25 | O=C(O)c1nn(Cc2ccc(Cl)cc2Cl)c2ccccc12 | inactive
26 | Brc1ccc(Br)cc1 | inactive
27 | [CH3][Sn]([Cl])([Cl])[Cl] | inactive
28 | O=C1C(Cl)=C(Cl)C(=O)c2ccccc21 | inactive
